Whole data set: some 33,000 sequences, median “E-score (-0.5 to 0.5)” near -0.01, cut for the highest 2% near 0.26. The sample holds the highest values, similar sequences and a random draw of the others, so the mix is not that of the screen.
Target: Ste12 (UniProt P13574)
Test: PBM E-score (8-mer binding enrichment) (E-score (-0.5 to 0.5)); higher = stronger / more preferred TF binding
Details: protein concentration: 200 nM; construct: GST-DNA-binding domain
Experimental: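 Universal 'all 10-mer' protein binding microarrays (Agilent AMADID 015681) probed with GST-tagged S. cerevisiae TFs (full-length or DBD) made by in vitro transcription/translation (PURExpress), about 100-200 nM. Bound TF was detected with fluorescent anti-GST. Each ungapped 8-mer (which stands for itself and its reverse complement) is scored by the PBM enrichment score (E-score), a modified Wilcoxon-Mann-Whitney statistic from -0.5 to +0.5, computed with the Universal PBM Analysis Suite. Scale: above 0.35 generally sequence-specific binding.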

UniProt P13574, sequence (P13574 whole entry): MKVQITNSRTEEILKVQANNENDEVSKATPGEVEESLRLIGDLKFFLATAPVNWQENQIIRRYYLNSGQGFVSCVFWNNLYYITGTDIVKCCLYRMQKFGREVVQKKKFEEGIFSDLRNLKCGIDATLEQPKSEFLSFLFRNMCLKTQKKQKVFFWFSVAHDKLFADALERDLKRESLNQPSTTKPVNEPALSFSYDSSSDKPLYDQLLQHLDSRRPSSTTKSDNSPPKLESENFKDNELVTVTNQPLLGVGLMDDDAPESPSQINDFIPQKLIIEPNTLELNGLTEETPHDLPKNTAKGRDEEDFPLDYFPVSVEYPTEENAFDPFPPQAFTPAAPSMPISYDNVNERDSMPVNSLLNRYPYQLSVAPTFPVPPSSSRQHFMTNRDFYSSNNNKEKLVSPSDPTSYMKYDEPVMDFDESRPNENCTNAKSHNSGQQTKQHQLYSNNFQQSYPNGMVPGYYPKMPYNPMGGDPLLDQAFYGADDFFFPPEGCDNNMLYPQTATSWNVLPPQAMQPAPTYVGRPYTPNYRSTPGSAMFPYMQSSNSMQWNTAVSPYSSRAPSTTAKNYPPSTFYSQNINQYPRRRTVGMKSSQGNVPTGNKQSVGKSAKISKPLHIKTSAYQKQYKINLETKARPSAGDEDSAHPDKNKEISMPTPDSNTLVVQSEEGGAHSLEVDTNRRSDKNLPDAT

Sequence | PBM E-score
CCCTGAAA | 0.181
CTCGCACC | -0.103
ATTAGGAC | -0.179
CTAGAATA | 0.171
AACTCATG | 0.129
AGGGCGTA | -0.176
AATAAGAA | 0.276
AATATTAT | 0.24
GGGGCTAC | -0.0752
GATAGATC | -0.194
AAACTTAA | 0.298
AGGGCGGA | -0.248
CAATTTAG | 0.118
ACATACAT | 0.263
AAACGGCG | 0.149
TAAACGTA | -0.115
ATGAAATC | 0.185
CAGTGAAA | 0.197
AAAAAAAG | 0.294
GCTAACAA | -0.046
AATAGGGT | 0.148
AAAACAGG | -0.0182
CCAAACCA | 0.0357
ATCATTAG | 0.0954

Sequence | PBM E-score
GCTGAGCC | -0.0937
CAAGTTTC | 0.254
CGCTCAAC | -0.108
CCCGCGGG | 0.0996
CATGGTTC | 0.19
AACGTCAG | -0.155
CATAAAAC | 0.28
GCTTATTA | 0.0471
GTTAAAAA | 0.291
AGGGTCTC | -0.153
CCGTCGCA | 0.176
CCGTTTCC | 0.139
CAACCTGC | 0.0657
CCCCGGGG | -0.186
CAGAGCAC | 0.0445
CGATGTGA | 0.046
AGTCCACA | -0.173
AGGGAGGG | 0.305
AAATTAAA | 0.206
AGGAGTAA | -0.0677
AACGATTC | -0.0106
ATTAAAAG | 0.137
CTCCAAAA | 0.183
AACTGAAG | 0.158

Sequence | PBM E-score
ATGAGAAC | 0.118
CATTTATA | 0.189
CACCCAAC | -0.0687
CGACCTGC | -0.0774
CAATATAA | 0.316
ACTTTCAC | 0.139
TTTATAAA | 0.271
GACTTAGA | -0.272
GAACTTAA | 0.115
CGGGTTAC | 0.0422
ACGCTGAC | -0.194
CGCGCGGC | 0.306
CCGAAACA | 0.376
AGACCACG | -0.255
ATCCGAAT | 0.192
CCGCGCGG | 0.321
ACGTTTCA | 0.48
ATGCACAG | -0.111
AAAAATCC | 0.178
CAACTTTA | 0.161
CGCCAATA | 0.036
TCTTTTAA | 0.142
GCCCACCC | 0.344
GATCTGAA | 0.0323

Sequence | PBM E-score
GCGATTTA | 0.0399
GACGTCAC | -0.136
AAATATAT | 0.273
GAACATAA | 0.148
ACGCTCGG | -0.0861
AAAATACA | 0.143
ATGTTACA | 0.297
ACTCTGCT | -0.0783
ATTTTACA | 0.113
GCATTCGC | -0.276
AGCTGCGC | -0.177
AACTCAGC | 0.109
ATAATTAT | 0.195
ACTTTAAA | 0.275
TATGAAAA | 0.152
AGTTTCTA | 0.16
GTATTAAA | 0.166
ATGATAAT | 0.13
AACTATCA | 0.262
GAGGTAGC | -0.239
CGGATGAG | -0.11
GGTCCTGA | -0.163
GGTTACAC | -0.0834

Source: the supplement of paper PMC3334620
